Source: PubChem BioAssay
Only some compounds are listed: those with a hit (about 3.1% of all), similar ones and a draw of the others.
TROY signal inh = TROY signaling inhibition. inhibition, % at 10 µM. Q293 LMP1-TROYcd NF-kB luciferase reporter, 4 h. 0.98% of 360,000 active;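 active = compounds whose plate-normalised and pattern-corrected inhibition of the luciferase reporter signal at the single screening dose is 50% or more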
TWEAK Fn14 block = inhibitors of TWEAK-Fn14 interaction signaling. TWEAK-stimulated Fn14 reporter cells, luciferase luminescence, 8 h. inhibition, % at 10 µM. 2% of 360,000 active. AID 1159606; in the data active = inhibition above about 50%
LMP1 NFkB inh = reduces LMP1-driven NF-kappaB luciferase signal | 0.69% of 350,000 active | AID 504558 | inhibition, % at 12.5 µM | LMP1-induced NF-kappaB luciferase reporter cells, luminescence; in the data active = inhibition above about 41%;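 note: 0% = neutral control wells and 100% = reference inhibitor control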
LGR2 antag = inhibitors of bursicon-induced Drosophila LGR2 receptor cAMP signaling. inhibition, % at 9.99 µM. AID 720647. HEK293 LGR2, CRE-luciferase, bursicon-stimulated, 4 h. 0.35% of 380,000 active;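 active = drop in luminescence signal, shown as inhibition above about 50% in the replicate tests, limit read from the data, passing the limit was not always enough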;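 note: agonist challenge used bursicon conditioned medium at about half maximal strength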
PAX8 inh HTS = inhibitors of PAX8 transcriptional activity in RMG-I cells; inhibition, % at 12.6 µM; RMG-I TPO-luciferase reporter, SteadyGlo, 24 h; 1.2% of 360,000 active;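 active = mean replicate inhibition at least 60% with every replicate also reaching 60%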;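 note: luciferase light reporting Pax8 driven TPO promoter activity; plate controls were median of neutral control wells for no effect and mitoxantrone controls for full effect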
EWS-Fli block = inhibitors of EWS/Fli oncoprotein transcriptional activity. AID 651661. inhibition, % at 12.6 µM. A673 NR0B1-luciferase reporter, viability-normalised. 0.67% of 350,000 active;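 active = mean inhibition of at least 50% after viability correction, with every replicate also passing that limit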;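 note: firefly luciferase signal divided by Alamar Blue viability fluorescence both relative to DMSO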
Numbers without * were called inactive; ? = inconclusive; nt = no result shown; ! = not confirmed by another sample.

SMILES	TROY signal inh	TWEAK Fn14 block	LMP1 NFkB inh	LGR2 antag	PAX8 inh HTS	EWS-Fli block
CCOC(=O)c1ccc(Nc2ncnc3ccc(C)cc23)cc1	11.7	20.4	-4.3	15.2	nt	nt
Cn1c(/C=C/c2ccc(Cl)cc2)c([N+](=O)[O-])c(=O)n(C)c1=O	4.0	56.4*	-0.5	?	41.6	2.4
COC(=O)C1=C(C)N(Cc2cccc(C(F)(F)F)c2)C(=NCc2ccc(C(F)(F)F)cc2)NC1c1ccc(C(F)(F)F)cc1 (stereo not drawn)	nt	nt	nt	1.9	76.7*	30.2
COn1c2c(c3c4no[n+]([O-])c4ccc31)CCCC2	-17.9	13.3	-3.2	nt	nt	nt
Cc1ccc2nc(-c3ccc(NC(=O)CN(c4ccccc4C)S(C)(=O)=O)cc3)sc2c1	-10.1	53.3*	-74.6	nt	nt	nt
CCOC(=O)c1sc(NC(=O)Nc2cccc(Cl)c2)cc1C	30.7	75.0*	-18.2	12.6	-37.7	-94.9
CCc1ccc([C@@H]2CC=C(C(=O)O)[C@H](c3ccccc3)N2S(=O)(=O)c2ccc(C)cc2)cc1	22.9	8.1	-2.0	-7.6	0.5	-2.8
Cc1ccc(/C=C2\SC(=S)N(CC(=O)Nc3cccnc3)C2=O)cc1	-34.8	-24.1	-1.9	-5.4	-9.7	-6.8
C[C@@H]1CCCCO[C@H](CN(C)C(=O)c2ccccc2)[C@@H](C)CN([C@H](C)CO)C(=O)c2cc(NC(=O)Nc3ccc(F)cc3)ccc2O1	nt	nt	nt	-16.7	8.1	-5.3
Cc1ccc(S(=O)(=O)N2[C@@H](c3ccc(Cl)cc3)C(C(=O)O)=CC[C@H]2c2ccc(Cl)c(Cl)c2)cc1	62.5*	25.9	-1.8	-0.3	-12.5	2.6
C[C@H](CO)N1C[C@H](C)[C@@H](CN(C)Cc2ccccc2)Oc2c(NC(=O)Cc3ccccc3)cccc2C1=O	10.6	11.6	-1.4	8.9	7.9	7.1
COc1cc2c(cc1OC)C(c1ccc(-c3ccc(Cl)cc3Cl)o1)=NCC2	35.2	50.4*	3.7	nt	nt	nt
O=C(N[C@H]1CC[C@H](CCNS(=O)(=O)c2ccc(F)cc2)O[C@@H]1CO)C1CCCC1	nt	nt	nt	10.2	14.8	2.9
COc1cc(C(=O)Nc2nc(-c3ccc(C)cc3)cs2)ccc1OCC(=O)N1CCOCC1	56.9*	45.8	5.0	1.7	-0.7	nt
C[C@@H]1CN([C@@H](C)CO)C(=O)Cc2cc(NC(=O)Cn3cnnn3)ccc2O[C@H]1CN(C)Cc1ccc(C(=O)Nc2ccccc2N)cc1	nt	nt	nt	-6.0	4.9	nt
CCCCN1C=CC(=C2C(=O)c3ccccc3C2=O)C=C1	85.0*	98.6*	75.0*	nt	82.1*	79.9*
O=C(N/N=C/c1coc2ccccc2c1=O)c1ccccc1Br	20.7	57.9*	2.6	8.9	nt	nt
COc1cc(C(=O)NC(=S)NNC(=O)c2ccc3c(c2)OCO3)cc(OC)c1OC	-18.7	-36.5	8.9	10.7	-1.2	21.0
CCc1nc(Nc2ccc3c(c2)OCO3)c2oc3ccccc3c2n1	31.3	50.5*	3.8	nt	-35.4	nt
O=c1c2cc([N+](=O)[O-])cc([N+](=O)[O-])c2[nH]n1-c1ccccc1	3.7	2.6	7.1	nt	11.6	-14.2
COc1cc(/C=N/O)ccc1OCc1ccc(C(=O)O)cc1	-49.9	17.1	86.1*	nt	94.3*	nt
O=C(COC(=O)/C(=C/c1cccs1)c1cccs1)NC(c1ccccc1)c1ccccc1	11.5	30.8	-3.3	39.8	93.4*	nt
Cc1noc(C)c1S(=O)(=O)N(C)C[C@@H]1OCCCC[C@H](C)Oc2ccc(NC(=O)NC3CCCCC3)cc2C(=O)N([C@H](C)CO)C[C@@H]1C	nt	nt	nt	-8.5	17.0	5.9
O=C(CCCN1C(=O)/C(=C/c2ccccc2Cl)SC1=S)NNC(=O)c1cccnc1	76.7*	86.5*	-21.4	-6.7	15.0	35.8
NNC(=O)C1COc2cc3ccccc3cc2O1 (stereo not drawn)	13.0	8.0	-1.6	7.9	3.0	4.2
SMILES	TROY signal inh	TWEAK Fn14 block	LMP1 NFkB inh	LGR2 antag	PAX8 inh HTS	EWS-Fli block
O=C(Nc1cccc(S(=O)(=O)N2CCCCC2)c1)c1ccc2c(=O)n3c(nc2c1)CCCCC3	55.1*	71.3*	11.0	41.1	38.3	nt
CCN(CC)C(=O)Cn1cc(SCC(=O)NCc2ccco2)c2ccccc21	10.6	5.4	-3.1	14.3	12.6	5.9
Cc1c(C(=O)NCCC2=CCCCC2)oc2ccc(S(=O)(=O)N3CCOCC3)cc12	38.2	52.0*	14.1	nt	11.4	nt
C[C@@H]1CN([C@H](C)CO)S(=O)(=O)c2ccc(C3=CCCCC3)cc2O[C@@H]1CN(C)C(=O)C1CCOCC1	nt	nt	nt	0.7	-10.8	-8.7
CN1CCC(N(C)C(=O)/C=C/c2cn(-c3ccccc3)nc2-c2cccs2)CC1	-14.2	-11.7	-43.1	78.0*	22.3	30.2
COc1ccc(C(=O)CC(=O)C(=O)Nc2ccc(Cl)cc2)cc1	-66.6	16.5	-5.7	-24.9	-48.3	46.9
O=C(Nc1nc2ccc(F)cc2s1)c1ccccn1	nt	nt	nt	90.2*	74.7*	83.8*
CCN1CCN(Cc2ccc(NC(=O)c3ccc(C)c(NC(=O)c4cccc(-c5cn[nH]c(=O)c5)c4)c3)cc2C(F)(F)F)CC1	-31.5	-187.7	60.9*	nt	nt	nt
O=C1Nc2ccccc2C1=Nc1ccc(Cl)cc1	-8.7	-3.5	-13.1	13.1	2.5	37.0
O=S(=O)(CCN1CCCCC1)CCS(=O)(=O)CCN1CCCCC1	61.0*	10.5	2.0	4.1	-25.8	3.3
COc1ccc2c(C)nc(Nc3nc(-c4ccccc4)cc(=O)[nH]3)nc2c1	57.8*	63.1*	-142.8	?	95.2*	32.9
CC(=O)c1cccc(NC(=O)COC(=O)c2ccc(S(C)(=O)=O)c([N+](=O)[O-])c2)c1	44.8	64.1*	-47.7	36.3	21.4	9.6
COc1cccc(-c2ccc(C3[C@@H]4CN(C(=O)C5CC5)C[C@H]3N4)cc2)c1 (stereo partly drawn)	nt	nt	nt	62.3*!	80.5*!	-13.5
Cc1nc(N2CCN(c3ccccn3)CC2)c2c(C)c(C(=O)Nc3c(C)cc(Br)cc3C)sc2n1	8.7	35.1	12.8	20.8	25.7	11.7
COc1ccc2c3c([nH]c2c1)[C@H](CO)N(C(=O)Nc1ccccc1F)CC31CN(C(C)=O)C1	nt	nt	nt	-22.1	nt	-8.2
Cc1noc(C)c1S(=O)(=O)Nc1ccc2c(c1)C(=O)N([C@H](C)CO)C[C@H](C)[C@H](CN(C)S(=O)(=O)c1cn(C)cn1)OCCCC[C@H](C)O2	nt	nt	nt	8.5	-14.7	-46.3
C/C=C/c1cnc2c(c1)C(=O)N([C@@H](C)CO)C[C@H](C)[C@H](CN(C)S(=O)(=O)c1ccccc1F)O2	nt	nt	nt	-5.2	-5.0	-10.4
NC(=O)c1cccc(-c2ccnc3c2CC(C(=O)NCc2cccc(Cl)c2)O3)c1 (stereo not drawn)	5.1	-6.3	nt	-25.7	30.9	6.4
O=[N+]([O-])c1ccc(/C=N/Nc2cc(Cl)nc(-c3ccccc3)n2)cc1	-8.2	-62.9	84.8*	5.6	nt	nt
CCNC(=O)C[C@H]1CC[C@H]2[C@@H](COC[C@@H](O)CN2C(=O)C2CCOCC2)O1	nt	nt	nt	-3.0	-13.1	0.5
